From PubChem BioAssay AID493169 (National Center for Advancing Translational Sciences (NCATS), 2011)
Records with an inconclusive call do not appear. A call without a number means that no potency is given here. The source made the active and inactive calls. The call rests on the fitted dose curve; in most records, active means well fitted inhibition curve with a large enough effect; inconclusive means small, poorly fitted or top-dose-only effect; inactive means flat fitted curve, though single readings scatter.

Test: CHOP2 Reporter Counterscreen Assay for Inhibitors of Ubiquitin-specific Protease USP2a;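 further: activated enterokinase alone at 50 pM in a cell-free format rather than USP2a or CHOP2; nearly all actives have a fitted effect of over 55% in size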
Conditions: purified enterokinase, fluorogenic substrate, 485/531 nm; series mostly up to 38.3 µM
Text: NIH Molecular Libraries Probe Centers Network [MLPCN] NIH Chemical Genomics Center [NCGC] MLPCN Grant: XO1-MH079852-01 PI Name: Nicholson, Ben. Progenra Inc, Malvern, PA NCGC Assay Overview: Homeostasis of cellular proteins is maintained through a combination of synthesis and degradation. The pathway that accounts for the majority of protein degradation is the ubiquitin-proteasomal pathway. Ubiquitin (Ub) is highly conserved in all cells and the generation of a multi-Ub chain typically targets proteins for degradation by the proteasome. However, ubiquitination is highly reversible and dynamic. Deubiquitination, the reverse process, is catalyzed through the action of enzymes referred to as isopeptidases or deubiquitinating enzymes (DUBs). This group of enzymes is collectively responsible for maintaining adequate pools of free ubiquitin and regulating the ubiquitination status of cellular proteins. The class of DUBs referred to as the ubiquitin-specific proteases (USP) family functions endoproteolytically to cleave Ub chains from a wide range of protein substrates. USP2a deubiquitinates fatty acid synthase (FASN) which has recently been identified as an emerging oncology target. To identify inhibitors of USP2a a cell-free assay was employed. This assay is a counterscreen against the reporter enzyme used to measure USP2a activity in the primary qHTS assay. The reporter enzyme is a protease (enterokinase, EK; EC 3.4.21.9), which is activated when a Ub sequence is cleaved by USP2a. The counterscreen assay is performed in the same buffer and conditions as the primary USP2a coupled assay but uses fully activated EK alone. The assay gives a fluorescent read-out at excitation/emission wavelengths of 485/531. The assay was provided by Progenra, Inc. and has been licensed for sale by LifeSensors, Inc.
NCGC Assay Protocol: The assay buffer, prepared fresh at the day of the assay, contains 20mM Tris-HCl pH 8.0, 2mM CaCl2, 2mM beta-Mercaptoethanol, 0.05% CHAPS. 3uL of 100 pM EK (50 pM final) was dispensed into a medium-binding black solid Kalypsys 1,536 well plate using the Kalypsys dispenser. The assay plate was then pinned with 23nL compounds in DMSO with the Kalypsys pintool in columns 5-48 (0.3% final DMSO concentration). The negative control was buffer/DMSO only in column 3. The assay plate is incubated at RT for 30min. Subsequently, 3uL of reporter substrate (25nM final) were dispensed into the plate using the Kalypsys dispenser. Plates were read after 10 min at RT on a ViewLux (Perkin Elmer) plate reader using the following wavelengths: Ex 485nm /Em 531nm. Data were normalized to the AC100 inhibition (buffer alone). Concentration-response curves were fitted to the normalized data and the concentration-response curves were then classified based on curve quality (r2), response magnitude and degree of measured activity. The time zero reading was used to flag fluorescence artifacts.
Potency means the concentration at half of the fitted maximal effect.

SMILES	Potency
O=C1NC(=S)N(c2ccccc2)C(=O)/C1=C/c1ccco1	3.55 µM (active)
Nc1ccc(S(=O)(=O)N2CCCCC2c2cccnc2)cc1 (centres undefined)	inactive
COc1ccc(NC(=O)c2c(C)nn(Cc3ccccc3Cl)c2Cl)cc1Cl	inactive
Clc1ccc(C(c2ccc(Cl)cc2)n2cc[n+](CC(OCc3ccc(Cl)cc3Cl)c3ccc(Cl)cc3Cl)c2)cc1 (centres undefined)	3.16 µM (active)
O=C1NC(=O)[C@]2(Cc3ccccc3N3CCN(c4ccccc4)CC32)C(=O)N1Cc1ccccc1 (some centres undefined)	10 µM (active)
O=C1CC(=O)N(Cc2ccccc2)C(=O)N1CCCCCCN1C(=O)CC(=O)N(Cc2ccccc2)C1=O	inactive
O=C(O)c1cccc2c1NC(C(=O)O)C1CC(Sc3ccccc3[N+](=O)[O-])C(Cl)C21 (centres undefined)	10 µM (active)
CC(=Nc1ccc2c(c1)CCC2)c1c(O)n(C)c(=O)n(C)c1=O	inactive
O=C1NC(=O)N(Cc2ccco2)C(=O)/C1=C/C=C/c1ccco1	8.91 µM (active)
OC(c1ccncc1)(c1ccc(F)cc1)c1ccc(F)cc1	inactive
O=c1[nH]c(=S)n(Cc2ccco2)c(O)c1C=NCc1cccs1	8.91 µM (active)
CC(C)N1C(=O)/C(=C/C=C/c2ccco2)C(=O)N(Cc2ccco2)C1=O	7.94 µM (active)
Cc1nn(Cc2ccc(Cl)cc2Cl)c(Cl)c1C(=O)Nc1ccc(OC(F)F)cc1	inactive
FC(F)(F)c1ccc2c(c1)N(CCCN1CCN(CCCl)CC1)c1ccccc1S2	inactive
NC(N)=N/N=C/c1ccc(N(c2ccccc2)c2ccccc2)cc1	8.91 µM (active)
CCCC1=C(C(=O)OCC)C2(C(=O)Nc3ccc(C)cc32)C(C#N)=C(N)O1 (centres undefined)	inactive
O=c1[nH]c(=O)n(Cc2ccc(F)cc2)c(O)c1C=NCCCn1ccnc1	inactive
O=C(COc1ccc(S(=O)(=O)N2CCOCC2)cc1)N1CCN(Cc2ccc3c(c2)OCO3)CC1	inactive
COc1ccc(S(=O)(=O)Cc2ccc(C(=O)N3CCC4(CC3)OCCO4)o2)cc1	inactive
